Shown are actives, neighbours in structure and some others; about 1.7% of the full set was active somewhere.
p53ts 39C tox – p53ts cell cytotoxicity, nonpermissive temperature. H1299-p53A138V viability at 39C, ATP luminescence, 24 h. Potency, µM (titrated, usually from 46.1 µM), for the others: at the top dose activity change, negative = cell killing, actives largely listed as cytotoxic. actives 1.5% (n = 130,000). AID 902; also: % is scaled to controls: 0 for no effect and ±100 for the full control effect; nearly all actives have a fitted effect of over 55% in size
Imprint erasure – inducers of genomic imprint erasure in mouse ES cells; AID 1948; Potency, µM (highest dose often 60.7 µM), for the others: top-dose activity change, positive = activation, hits mostly activators; mouse ES Peg3-LacZ reporter, beta-gal luminescence, 40 h; actives 0.02% (n = 110,000)
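Imprint erasure is scored as LacZ activity from the silenced maternal Peg3 allele in feeder-free female ES cells cultured 40 h with LIF. Luminescence is normalized to in-plate negative controls and fitted to the Hill equation.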
p53ts 32C tox – cytotoxicity in p53ts cells at permissive temperature. actives 0.93% (n = 130,000). AID 924. H1299-p53A138V at 32C, ATP luminescence viability, 24 h. Potency, µM (highest dose often 46.1 µM), for the others: at the highest dose activity change, negative = cytotoxicity, actives largely listed as cytotoxic;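 also: 0% = DMSO and -100% = full killing by reference compound; nearly all actives have a fitted effect of over 55% in size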
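Viability by ATPlite luminescence after 24 h compound treatment (up to 46 uM) at the permissive 32C. Cells are H1299 carrying p53 A138V. Scale runs from DMSO basal to 100 uM tamoxifen as full kill; AC50 from Hill fits.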
IkB signaling – suppresses IkB signaling in ABC-DLBCL reporter cells. ABC-DLBCL IkBa-CBG/CBR dual luciferase ratio, 4 h; response scale: scaled: untreated 0%, proteasome inhibitor 100%. Potency, µM (series often up to 57.1 µM), for inactives: at the top dose IkBa stabilization activation. actives 0.04% (n = 110,000); active = well fitted curve in the direction sought with a large enough effect in the signal ratio, not every such curve was filed as active; inconclusive = small, poorly fitted or top-dose-only effect, or a change in a side signal; the % refers to the signal ratio;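 also: the direction sought is a rising ratio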
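In this assay, an IκBα–CBG68 fusion accumulates when IKK-driven degradation is blocked; native CBR normalizes for cell number. OCI-Ly3 cells were treated 4 h with compound and doxycycline, then green and red light read after Chroma-Glo addition.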
Active calls of the source: *; ? = inconclusive; / = not tested or not shown; ! = not confirmed by another sample; [ ] = another dose, or the depositor's remark. Unless noted, calls follow the shape of the dose curve; as a rule, active = well fitted curve in the direction sought with a large enough effect; inconclusive = small, poorly fitted or top-dose-only effect, or another doubt; inactive = no such curve, though single readings can be large; an effect the other way counts as inactive or inconclusive. Potency is read from the fitted curve at half-maximal effect.

SMILES	p53ts 39C tox	Imprint erasure	p53ts 32C tox	IkB signaling
CCCN(CCC)CCCNC(=O)c1cc2c(-c3ccc(Cl)cc3)nn(C)c2s1	13µM*	2%[10.9 µM]	-10%	?
FC(F)(F)c1cc(-c2ccco2)nc(NCc2cccs2)n1	20µM*	-10%	?	5%
CCS(=O)(=O)c1ncc(Cl)c(C(=O)NCc2ccccc2)n1	13µM*	-40%[10.9 µM]	?	?
CC[C@@H]1CC(=O)N(SC[C@H](N)C(=O)O)C1=O	3%[9.22 µM]	-12%[10.9 µM]	-1%[9.22 µM]	1%[11.4 µM]
COc1c(O)cc2c(c1O)C1OC(CO)C(O)[C@H](O)[C@H]1OC2=O (stereo partly specified)	1%	7.9µM*	3%	/
O=C1c2sc3nc4ccccc4n3c2C(=O)N1c1ccccc1Cl	-12%	-12%	-2%	?
COc1cccc(OCc2nc3ccccc3[nH]2)c1	?	-86%	16µM*	?
Cc1cccc(Oc2nc3c(c(=O)n(C)c(=O)n3C)n2C)c1C	8%	-6%[10.9 µM]	1%	-3%
CN(c1ccccc1)S(=O)(=O)c1nnc(NC(=O)C2CCCCC2)s1	16µM*	-23%[10.9 µM]	7.9µM*	-1%
CCCC(=O)N1CCN(c2ccc(NC(=O)c3cc4ccccc4o3)cc2Cl)CC1	16µM*	-26%	?	?
O=C(CCS(=O)(=O)c1nc(-c2ccc3c(c2)OCO3)cc(C(F)(F)F)n1)Nc1ccccc1F	?	1%[10.9 µM]	?	?
c1ccc(-c2cccc(-c3ccccn3)n2)nc1	0.79µM*	-20%	?	2%
CCCCS(=O)(=O)/C=C\C1C2C=CC(C2)C1S(=O)(=O)CCCC (stereo unspecified)	-3%	-15%	-1%	0%
CC(C)c1nn2c(=O)cc(COC(=O)CNC(=O)c3ccccc3)nc2s1	-5%	-8%[10.9 µM]	2%	-5%
O=C(CC1(O)C(=O)N(CCc2ccccc2)c2ccc(Br)cc21)c1ccccc1O (stereo unspecified)	20µM*	-6%[10.9 µM]	0%	?
Cc1cccc2c1-c1sc(C(=O)Nc3ccccc3C(N)=O)cc1CO2	13µM*	-36%[10.9 µM]	?	?
COc1ccc(Cl)cc1NC(=O)CCCS(=O)(=O)c1nc(-c2ccc(OC)c(OC)c2)cc(C(F)(F)F)n1	3.2µM*	-30%[10.9 µM]	?	?
Cc1cc(=O)n2[nH]c(-c3ccccc3)cc2n1	-22%	-39%	-21%	2%
O=C(CCS(=O)(=O)c1nc(-c2ccc3c(c2)OCO3)cc(C(F)(F)F)n1)Nc1ccc(Br)cc1	3.2µM*	-10%[10.9 µM]	?	?
Cc1c(C(=O)N2CCc3ccccc3C2)sc2nc(-c3ccccc3)cn12	-12%	-13%	-2%	?
CC(C)Oc1ccc(CNC(=O)c2cccc(NC(=O)c3nsc4ccccc34)c2)cc1	-30%	-3%[10.9 µM]	-25%	0%
Cn1c(C(=O)Nc2ccc3c(c2)OCCO3)cc2sccc21	13µM*	-73%	13µM*	?
CCCCN(C)c1ncnc2c1cnn2-c1cccc(Cl)c1	16µM*	-14%[10.9 µM]	?	2%
CCc1ccc(C2=CC(c3cccc(OC)c3OC)n3c(nc4ccccc43)N2)cc1 (stereo unspecified)	16µM*	-12%[10.9 µM]	10µM*	?
O=C(NCCN1CCCCC1)c1ccc(Cn2c(SCc3ccc(F)cc3)nc3cccnc32)cc1	7.9µM*	-10%[10.9 µM]	7.9µM*	?
SMILES	p53ts 39C tox	Imprint erasure	p53ts 32C tox	IkB signaling
Cc1nc2nc(SCC(=O)Nc3cccc(Cl)c3)nn2c(C)c1Cc1ccccc1	?	-8%[10.9 µM]	9%	?
C=CC1=C[C@@H](O)C2OC2C12OCCCO2 (stereo partly specified)	-4%[9.22 µM]	/	-2%[9.22 µM]	/
CCOc1ccc(C(=O)NCC2CCCO2)cc1 (stereo unspecified)	3%	-25%	-9%	-1%
COC1=C(OC)C(=O)c2ccccc2C1=O	4µM*	-30%	6.3µM*	20%
CC1=C(c2ccc(Cl)cc2)S(=O)(=O)NC1=NCCCN1CCN(c2cc(C)ccc2C)CC1	-6%	19%[10.9 µM]	0%	?
Cc1ccc(-n2ncc3c(NCCO)ncnc32)cc1Cl	16µM*	19%[10.9 µM]	-15%	?
CC1CCCCN1C(=O)CSc1c2c(nc3cc(Cl)ccc13)CCCC2 (stereo unspecified)	13µM*	-16%[10.9 µM]	-13%	?
Cc1cc(NC(=O)CCC2CCCCC2)no1	-10%	/	-13%	/
O=c1c(O)c(-c2ccc(O)c(O)c2)oc2c(OC[C@H]3O[C@@H](O)[C@@H](O)[C@H](O)[C@@H]3O)c(O)cc(O)c12	/	/	/	0%[11.4 µM]
CCc1ccc(S(=O)(=O)c2nnn3c2nc(Nc2ccc(NC(C)=O)cc2)c2sccc23)cc1	13µM*	-5%[10.9 µM]	?	-2%
Cc1ccc(NC(=O)c2cc(C)n(-c3ccccc3)c2C)cc1	7.1µM*	/	/	/
Cc1ccc(S(=O)(=O)NCCc2csc(-c3cccc(F)c3)n2)cc1	16µM*	-21%[10.9 µM]	7%	?
CC(C)OCCCN1C(=O)c2[nH]nc(-c3ccccc3O)c2C1c1cccc(OCc2ccccc2)c1 (stereo unspecified)	?	-11%[10.9 µM]	?	?
COc1ccc(C(=O)Nc2cc(OC)cc(OC)c2)cc1	?	-85%	13µM*	?
COc1ccccc1-c1cc(C(F)(F)F)nc(S(=O)(=O)CCCC(=O)Nc2ccccc2F)n1	3.2µM*	-11%[10.9 µM]	?	?
CC(=O)c1ccc(NC(=O)c2ccn[nH]2)cc1	10µM*	-77%	13µM*	1%
COc1cc2ccccc2cc1C(=O)Nc1ccc(N2CCN(C)CC2)cc1	13µM*	-25%	?	0%
COc1cccc(NC(=O)Cn2c(SCC(=O)N3CCOCC3)nc3ccccc32)c1	0%	-6%	-13%	0%
N#Cc1c(C(F)(F)F)cc(-c2cccs2)nc1SCC(=O)Nc1cccc(Br)c1	13µM*	-3%[10.9 µM]	-15%	?
O=S1(=O)C=C(Sc2nc3ccccc3s2)c2ccccc21	?	-36%	13µM*	?
CCOc1ccc(NC(=O)c2nc(S(=O)(=O)Cc3ccccc3F)ncc2Cl)cc1	7.9µM*	-40%[10.9 µM]	14µM*	?
C1COC1	2%	-2%	7%[1.84 µM]	-1%
CCOc1ccc(NC(=O)Cn2c(=O)n(-c3ccccc3)c(=O)c3c4c(sc32)CCCC4)cc1	-10%	20%[10.9 µM]	-9%	-1%
O=C(O)c1ccc(NS(=O)(=O)c2cccc3ccccc23)cc1	-1%	/	-19%	/
Cc1nnc(Sc2nc(Sc3nnc(C)s3)nc(N3CCN(C)CC3)n2)s1	4µM*	-24%	20µM*	7.9µM*
NC(=NC1C2CC3CC(C2)CC1C3)Nc1ccc(I)cc1 (stereo unspecified)	25µM*	-10%	-8%	1%
COc1cccc(CNC(=O)CN2C(=O)N(c3cccc(Cl)c3)S(=O)(=O)c3ccccc32)c1OC	-28%	-12%[10.9 µM]	-12%	-2%
